Results reported in PubChem BioAssay (Tox21).
Results filed as inconclusive are left out. Where a call stands in place of a potency, no number is given. Activity calls are given as the source filed them. Unless noted, calls come from the whole dose curve; as a rule, active = well fitted cell-killing curve with a large enough effect in the repeat runs; inconclusive = weak or mixed curves, or effect the other way; inactive = no such curve, though single readings can be large or run the other way.

What was measured:
[1] = qHTS assay to identify small molecule agonists of the vitamin D receptor (VDR) signaling pathway - cell viability counter screen (AID 743224); note: series mostly up to about 63 µM; nearly all actives have a fitted effect of over 50% in size
Method in brief: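 CellTiter-Glo viability readout on VDR-bla cells, measured after 16 h of compound treatment at 37C in the same wells.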

[2] = qHTS assay to identify small molecule antagonists of the vitamin D receptor (VDR) signaling pathway - cell viability counter screen (AID 743225); note: nearly all actives have a fitted effect of over 50% in size
Method in brief: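 Read-out: CellTiter-Glo luminescence measured 30 min after reagent addition at room temperature. Cells were VDR-bla HEK 293T exposed 16 h at 37C, 5% CO2, to compound with 3 nM final calcitriol agonist.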

[3] = qHTS assay to identify small molecule agonists of the endoplasmic reticulum stress response signaling pathway (AID 1159516; active = well fitted activation curve with a large enough effect in the signal ratio in the repeat runs, not every such curve was filed as active; the % refers to the signal ratio)
Method in brief: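 Fluorescence at 460 and 530 nm (405 nm excitation) reports beta-lactamase from an ER stress response element in HeLa cells treated 5 hr at 37 C.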

[4] = qHTS assay to identify small molecule agonists of the endoplasmic reticulum stress response signaling pathway - cell viability counter screen (AID 1159517; calls by dose curve; note: series mostly up to about 61 µM; nearly all actives have a fitted effect of over 50% in size)
Method in brief: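 Steps: seed 1,500 ESRE-bla HeLa cells per well; incubate overnight at 37 C, 5% CO2; add compounds in DMSO for 5 hr; run FRET substrate 2 hr RT; add CellTiter-Glo, wait 30 min, read luminescence.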

[5] = qHTS assay to identify small molecule antagonists of the retinoid-related orphan receptor gamma (ROR-gamma) signaling pathway - cell viability counter screen (AID 1159520); note: nearly all actives have a fitted effect of over 50% in size; note: potency is the fitted concentration of half-maximal effect
Method in brief: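 Tet-on ROR gamma CHO cells were given compounds for 2 hr, then doxycycline hyclate at 1 uM final, and incubated 16 hr at 37 C. Viability was measured as ATP content by CellTiter-Glo luminescence.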

[6] = qHTS assay to identify small molecule agonists of the AP-1 signaling pathway - cell viability counter screen (AID 1159525; calls by dose curve; note: nearly all actives have a fitted effect of over 55% in size; note: potency is the fitted concentration of half-maximal effect)
Method in brief: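 Same-well cytotoxicity counter screen of the Tox21 10K library in ME-180 cells. The readout is ATP-dependent luminescence after 5 h compound treatment. Data are normalised to DMSO and tetra n-octyl ammonium bromide controls.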

[7] = qHTS assay to identify small molecule agonists of the AP-1 signaling pathway (AID 1159526; calls by dose curve)
[8] = target: Retinoic acid receptor RXR-alpha (Homo sapiens) (UniProt P19793); test: qHTS assay to identify small molecule agonists of the RXR signaling pathway (AID 1159527; calls by dose curve; note: nearly all actives have a fitted effect of over 35% in size)
Retinoic acid receptor RXR-alpha (Homo sapiens), sequence (P19793 whole entry, looked up): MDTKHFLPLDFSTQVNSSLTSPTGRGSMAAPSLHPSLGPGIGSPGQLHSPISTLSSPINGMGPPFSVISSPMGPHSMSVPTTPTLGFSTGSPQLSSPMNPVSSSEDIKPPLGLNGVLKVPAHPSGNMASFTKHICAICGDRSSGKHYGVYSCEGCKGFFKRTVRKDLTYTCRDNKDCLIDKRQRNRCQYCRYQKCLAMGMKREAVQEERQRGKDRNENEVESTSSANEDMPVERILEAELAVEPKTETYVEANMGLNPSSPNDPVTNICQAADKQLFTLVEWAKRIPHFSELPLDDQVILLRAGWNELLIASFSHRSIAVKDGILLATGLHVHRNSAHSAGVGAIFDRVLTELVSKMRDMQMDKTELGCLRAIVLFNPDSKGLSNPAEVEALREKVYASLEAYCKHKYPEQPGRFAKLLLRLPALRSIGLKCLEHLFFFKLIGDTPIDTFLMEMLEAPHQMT
Method in brief: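 Read-out: beta-lactamase FRET ratio (405 nm excitation, 460 and 530 nm emission) after 2 hr substrate loading at room temperature. Cells were RXR-alpha-UAS-bla HEK 293T treated with compounds for 16 hr in 2% charcoal-stripped FBS medium.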

| SMILES | Potency [1] | Potency [2] | Potency [3] | Potency [4] | Potency [5] | Potency [6] | Potency [7] | Potency [8] |
| --- | --- | --- | --- | --- | --- | --- | --- | --- |
| CCCCOC(=O)CCCCCCCC(=O)OCCCC | inactive | inactive | inactive | inactive | inactive | inactive | inactive | inactive |
| Nc1c(CC(=O)O)cccc1C(=O)c1ccc(Br)cc1 | inactive | inactive | inactive | inactive | inactive | inactive | inactive |  |
| Nc1ccc(N)c2c1C(=O)c1ccccc1C2=O | inactive | inactive | inactive | inactive | 21.7 µM (active) |  | inactive |  |
| CO[C@@H]1[C@H](OC(=O)/C=C/C=C/C=C/C=C/C(=O)O)CC[C@]2(CO2)[C@H]1[C@@]1(C)O[C@@H]1CC=C(C)C | inactive | inactive | inactive | inactive | inactive | inactive | inactive |  |
| CCC(C)O (configuration not stated) | inactive | inactive | inactive | inactive | inactive | inactive | inactive |  |
| CC(C)Cc1ccc(C(C)C(=O)OCc2ccccn2)cc1 (configuration not stated) | inactive | inactive | inactive | inactive | inactive | 0.239 µM (active) | inactive |  |
